# PubChem BioAssay (Tox21)
# Results filed as inconclusive are left out. Entries that show only a call come without a potency. The source made the active and inactive calls. Unless noted, calls come from the whole dose curve; as a rule, active = well fitted cell-killing curve with a large enough effect in the repeat runs; inconclusive = weak or mixed curves, or effect the other way; inactive = no such curve, though single readings can be large or run the other way.
# How the values were obtained:
# [1] = qHTS assay to identify small molecule agonists of the farnesoid-X-receptor (FXR) signaling pathway - cell viability counter screen (AID 743218); note: nearly all actives have a fitted effect of over 45% in size; note: potency is the fitted concentration of half-maximal effect
# How it was run: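 Cytotoxicity counter-screen run in parallel, same wells: FXR-UAS-bla HEK 293T cells dosed 16 h at 37 C, viability read by CellTiter-Glo luminescence after 30 min at room temperature.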
# [2] = qHTS assay to identify small molecule antagonists of the farnesoid-X-receptor (FXR) signaling pathway - cell viability counter screen (AID 743221; active = well fitted cell-killing curve with a large enough effect in the repeat runs, not every such curve was filed as active; note: nearly all actives have a fitted effect of over 50% in size)
# How it was run: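 Luminescence from CellTiter-Glo measures cytotoxicity in GeneBLAzer FXR-UAS-bla HEK 293T cells. Cells were exposed to compounds with 50 uM chenodeoxycholic acid (final) for 16 h at 37 C, in wells also used for the reporter readout.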
# [3] = qHTS assay to identify small molecule agonists of the vitamin D receptor (VDR) signaling pathway - cell viability counter screen (AID 743224); note: nearly all actives have a fitted effect of over 50% in size; note: potency is the fitted concentration of half-maximal effect
# How it was run: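 Viability is measured in the same wells as the VDR-bla reporter assay: after 16 h compound treatment and 2 h substrate loading, CellTiter-Glo is added and luminescence read 30 min later.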
# [4] = target: Bile acid receptor (Homo sapiens) (UniProt Q96RI1); experiment: qHTS assay to identify small molecule agonists of the farnesoid-X-receptor (FXR) signaling pathway (AID 743220; active = well fitted activation curve with a large enough effect in the signal ratio in the repeat runs, not every such curve was filed as active; the % refers to the signal ratio)
# Bile acid receptor (Homo sapiens), sequence (Q96RI1 whole entry, looked up): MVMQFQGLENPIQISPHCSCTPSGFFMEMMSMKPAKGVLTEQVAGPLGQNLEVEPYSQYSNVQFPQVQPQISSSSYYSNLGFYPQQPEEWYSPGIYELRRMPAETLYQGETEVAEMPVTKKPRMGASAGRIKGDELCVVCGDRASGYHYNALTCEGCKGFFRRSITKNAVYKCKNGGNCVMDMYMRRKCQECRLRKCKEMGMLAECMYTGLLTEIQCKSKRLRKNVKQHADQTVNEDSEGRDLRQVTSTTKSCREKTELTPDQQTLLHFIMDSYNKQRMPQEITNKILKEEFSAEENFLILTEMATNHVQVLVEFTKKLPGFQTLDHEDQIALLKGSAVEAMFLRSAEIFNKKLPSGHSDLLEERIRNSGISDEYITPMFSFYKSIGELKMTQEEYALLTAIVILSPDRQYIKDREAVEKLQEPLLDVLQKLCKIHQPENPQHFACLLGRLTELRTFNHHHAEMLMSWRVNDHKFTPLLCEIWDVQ
# How it was run: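 Beta-lactamase reporter under UAS control in GeneBLAzer FXR HEK 293T cells (5000/well) measured with LiveBLAzer FRET substrate after 2 h at room temperature. Compound exposure lasted 16 h at 37C.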
# [5] = target: Vitamin D3 receptor (Homo sapiens) (UniProt P11473); experiment: qHTS assay to identify small molecule agonists of the vitamin D receptor (VDR) signaling pathway (AID 743222; calls by dose curve)
# Vitamin D3 receptor (Homo sapiens), sequence (P11473 whole entry, looked up): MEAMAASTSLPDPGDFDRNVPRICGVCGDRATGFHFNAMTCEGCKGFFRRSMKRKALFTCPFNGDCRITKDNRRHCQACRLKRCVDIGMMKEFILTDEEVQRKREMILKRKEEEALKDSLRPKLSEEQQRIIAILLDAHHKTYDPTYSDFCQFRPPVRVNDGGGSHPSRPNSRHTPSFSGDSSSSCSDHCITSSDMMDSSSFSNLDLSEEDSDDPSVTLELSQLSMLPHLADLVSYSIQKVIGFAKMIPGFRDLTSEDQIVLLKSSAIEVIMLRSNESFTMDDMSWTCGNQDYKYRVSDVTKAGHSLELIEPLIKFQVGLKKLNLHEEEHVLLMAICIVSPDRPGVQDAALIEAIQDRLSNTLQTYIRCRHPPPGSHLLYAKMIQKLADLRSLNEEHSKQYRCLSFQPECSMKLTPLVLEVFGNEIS
# How it was run: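 Quantitative HTS agonist-mode screen: compounds in DMSO were pin-transferred onto VDR-bla cells and incubated 16 h at 37C, 5% CO2. Reporter activity was detected with LiveBLAzer B/G FRET substrate after 2 h at room temperature.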
# [6] = target: Bile acid receptor (Homo sapiens) (UniProt Q96RI1); experiment: qHTS assay to identify small molecule antagonists of the farnesoid-X-receptor (FXR) signaling pathway (AID 743217; active = well fitted inhibition curve with a large enough effect in the signal ratio in the repeat runs, not every such curve was filed as active; the % refers to the signal ratio)
# How it was run: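 Antagonist mode against 50 uM (final) chenodeoxycholic acid stimulation in FXR-bla HEK 293T cells, 16 h at 37 °C. Inhibition detected as reduced beta-lactamase activity via LiveBLAzer B/G FRET fluorescence after 2 h at room temperature.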
# [7] = target: Vitamin D3 receptor (Homo sapiens) (UniProt P11473); experiment: qHTS assay to identify small molecule antagonists of the vitamin D receptor (VDR) signaling pathway (AID 743223; active = well fitted inhibition curve with a large enough effect in the signal ratio in the repeat runs, not every such curve was filed as active; the % refers to the signal ratio)
# How it was run: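 Antagonist mode uses 1alpha,25-dihydroxyvitamin D3 at 3 nM final as stimulus. VDR-bla cells receive compounds in DMSO, incubate 16 h at 37C, then a beta-lactamase FRET substrate for 2 h at room temperature before fluorescence measurement.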
# [8] = qHTS assay to identify small molecule antagonists of the vitamin D receptor (VDR) signaling pathway - cell viability counter screen (AID 743225); note: nearly all actives have a fitted effect of over 50% in size; note: potency is the fitted concentration of half-maximal effect
# How it was run: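 Read-out: CellTiter-Glo luminescence measured 30 min after reagent addition at room temperature. Cells were VDR-bla HEK 293T exposed 16 h at 37C, 5% CO2, to compound with 3 nM final calcitriol agonist.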
smiles,measurement,setting,value
C[n+]1c2cc(N)ccc2cc2ccc(N)cc21 (tested in a mixture with another compound),Potency,[1],15 µM (active)
same,Potency,[2],inactive
O=C(O)c1cccc(Cl)n1,Potency,[1],inactive
same,Potency,[3],24.5 µM (active)
COc1ccccc1OCCNCC(O)COc1cccc2[nH]c3ccccc3c12 (stereo not given),Potency,[1],26.6 µM (active)
same,Potency,[4],inactive
same,Potency,[5],inactive
CN(C)c1ccc(N=NS(=O)(=O)O)cc1,Potency,[2],inactive
same,Potency,[3],inactive
C=CC(C)(CCC=C(C)C)OC(=O)/C=C/c1ccccc1 (stereo not given),Potency,[6],inactive
same,Potency,[1],inactive
same,Potency,[4],inactive
same,Potency,[2],inactive
same,Potency,[3],38.9 µM (active)
Cc1c(C)n(Cc2ccccc2)c2ccc(C(=O)OCCN(C)C)cc12,Potency,[6],inactive
same,Potency,[4],inactive
same,Potency,[5],inactive
same,Potency,[7],inactive
C=CC(=C)CCC=C(C)C,Potency,[1],inactive
same,Potency,[2],inactive
same,Potency,[5],inactive
same,Potency,[3],54.9 µM (active)
same,Potency,[8],inactive
COC(=O)NCCC[Si](OC)(OC)OC,Potency,[3],49 µM (active)
same,Potency,[8],inactive
CC1CCCNC1 (stereo not given),Potency,[1],inactive
same,Potency,[2],inactive
same,Potency,[3],47.9 µM (active)
same,Potency,[8],inactive
O=C(Oc1ccccc1)c1cccc(C(=O)Oc2ccccc2)c1,Potency,[3],inactive
S=P(N1CC1)(N1CC1)N1CC1,Potency,[4],inactive
same,Potency,[2],inactive
same,Potency,[3],41 µM (active)
CCC(C)c1cc([N+](=O)[O-])cc([N+](=O)[O-])c1OC(=O)OC(C)C (stereo not given),Potency,[3],54.9 µM (active)
same,Potency,[8],34.7 µM (active)
O=C(NO)c1ccccc1,Potency,[3],inactive
CCC(=O)OCCc1ccccc1,Potency,[1],inactive
same,Potency,[4],inactive
same,Potency,[2],inactive
same,Potency,[5],inactive
same,Potency,[3],41.8 µM (active)
same,Potency,[8],inactive
CN(C)c1ccc(N=Nc2ccccc2C(=O)O)cc1,Potency,[2],inactive
same,Potency,[5],inactive
same,Potency,[3],inactive
same,Potency,[8],inactive
CCNc1nc(NC(C)CC)nc(OC)n1 (stereo not given),Potency,[4],inactive
same,Potency,[2],inactive
same,Potency,[5],inactive
same,Potency,[8],inactive
